The text below walks through data of PubChem BioAssay.

Unmarked numbers belong to inactive results. For part of these data: Potency and affinity values are given separately. Activity calls are given as the source filed them. Unless noted, no rule for the calls is given here.

The nature of assay [1]: antimalarial activity against Dd2 strain (AID 2302;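 active = growth inhibition above 50% at the single 2 µM test dose, taken to imply half-maximal potency below 2 µM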;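 also: 0% = DMSO untreated growth and 100% = chloroquine plus artemisinin killed control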). The settings on record: P. falciparum Dd2 in RBCs, LDH growth readout, 72 h; at 2 µM; stronger effect = higher value.
Assay [2] in a line: HepG2 cytotoxicity, primary screen, cytotoxicity control for P. falciparum antimalarial project, cell-based, ATP luminescence (AID 2303;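 active = inhibition above 50%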;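 also: 0% = DMSO wells and 100% = digitonin-killed cells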). The settings on record: HepG2 viability, 24-48 h, at 10 µM, stronger effect = higher value.
Assay [3] addresses L-lactate dehydrogenase (Plasmodium falciparum (isolate CDC / Honduras)) (UniProt Q27743). The assay can be described thus: PfLDH activity inhibition – cell lysate, 3D7 strain, counter-screen for P. falciparum growth inhibition project (AID 2304).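 Also: 0% = vehicle and 100% = reference inhibitor.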 The settings on record: P. falciparum 3D7 crude extract, LDH APAD/NBT absorbance; at 2 µM; stronger effect = higher value. On the technique in general: The purpose of a counterscreen is to sort out artefacts and off-target activity.

Assay [4] in a line: inhibition of 3D7 malaria parasite growth – strain 3D7 (AID 2306).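 Also: 0% = DMSO wells and 100% = chloroquine plus artemisinin control wells.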 The settings on record: P. falciparum 3D7 erythrocytic growth, LDH absorbance, 72 h; at 2 µM; stronger effect = higher value.
Assay [5] deals with Calcium-dependent protein kinase 1 (Plasmodium falciparum (isolate 3D7)) (UniProt P62344). The assay can be described thus: PfCDPK1 kinase inhibitors, biochemical, TCAMS library (AID 1159585; cut-off not given, nearly all actives have IC50 up to about 0.98 µM;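 also: inhibitors leave more ATP so luminescence rises with inhibition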). The settings on record: recombinant PfCDPK1, Kinase-Glo ATP depletion luminescence. (In Kinase-Glo more light means more ATP remaining.)
For assay [6], the target named is Plasmodium falciparum protein kinase 6 (PK6, PF3D7_1337100) (UniProt Q8IDW1). Briefly: PfPK6 kinase inhibitors, biochemical, TCAMS library (AID 1159586). The settings on record: recombinant PfPK6, Kinase-Glo ATP depletion luminescence.
In assay [7] the target is Protein kinase 7 (PK7), Plasmodium falciparum 3D7 (PF3D7_0213400) (UniProt Q7YTF7). Briefly: inhibition of Plasmodium PK7 catalytic activity – biochemical, TCAMS antimalarial set, Kinase-Glo luminescence (AID 1159587). The settings on record: recombinant PfPK7, Kinase-Glo ATP depletion luminescence.
Assay [8] deals with Calcium-dependent protein kinase 4 (Plasmodium falciparum (isolate 3D7)) (UniProt Q8IBS5). The assay can be described thus: PfCDPK4 kinase inhibitors, biochemical, TCAMS library (AID 1159588; cut-off not given, nearly all actives have IC50 up to about 0.91 µM). To be noted: recombinant PfCDPK4, Kinase-Glo ATP depletion luminescence.
Sequence of Calcium-dependent protein kinase 4 (Plasmodium falciparum (isolate 3D7)) (Q8IBS5 whole entry, looked up): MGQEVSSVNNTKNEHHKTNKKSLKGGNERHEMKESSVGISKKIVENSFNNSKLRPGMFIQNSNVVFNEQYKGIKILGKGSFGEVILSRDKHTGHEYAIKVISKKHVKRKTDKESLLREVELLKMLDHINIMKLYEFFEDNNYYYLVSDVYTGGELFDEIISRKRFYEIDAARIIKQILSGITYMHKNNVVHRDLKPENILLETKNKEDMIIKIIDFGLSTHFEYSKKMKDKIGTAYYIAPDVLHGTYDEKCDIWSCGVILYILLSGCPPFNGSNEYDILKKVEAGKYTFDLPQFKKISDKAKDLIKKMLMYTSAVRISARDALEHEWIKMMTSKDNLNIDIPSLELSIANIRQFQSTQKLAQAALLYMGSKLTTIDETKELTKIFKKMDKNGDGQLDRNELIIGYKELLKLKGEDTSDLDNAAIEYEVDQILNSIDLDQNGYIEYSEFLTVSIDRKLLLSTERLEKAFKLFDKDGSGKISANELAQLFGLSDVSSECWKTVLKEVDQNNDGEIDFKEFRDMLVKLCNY

Sequence of Protein kinase 7 (PK7), Plasmodium falciparum 3D7 (PF3D7_0213400) (Q7YTF7 1-343): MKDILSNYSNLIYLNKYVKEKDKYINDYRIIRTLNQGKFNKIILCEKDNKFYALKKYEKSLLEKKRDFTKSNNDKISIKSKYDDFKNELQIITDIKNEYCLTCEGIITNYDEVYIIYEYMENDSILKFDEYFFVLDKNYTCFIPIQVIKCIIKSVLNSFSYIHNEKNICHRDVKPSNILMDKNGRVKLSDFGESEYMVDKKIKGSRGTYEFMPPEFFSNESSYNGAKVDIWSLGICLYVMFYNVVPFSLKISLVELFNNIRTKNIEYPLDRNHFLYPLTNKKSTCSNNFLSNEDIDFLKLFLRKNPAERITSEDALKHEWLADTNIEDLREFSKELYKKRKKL
Sequence of L-lactate dehydrogenase (Plasmodium falciparum (isolate CDC / Honduras)) (Q27743 whole entry, looked up): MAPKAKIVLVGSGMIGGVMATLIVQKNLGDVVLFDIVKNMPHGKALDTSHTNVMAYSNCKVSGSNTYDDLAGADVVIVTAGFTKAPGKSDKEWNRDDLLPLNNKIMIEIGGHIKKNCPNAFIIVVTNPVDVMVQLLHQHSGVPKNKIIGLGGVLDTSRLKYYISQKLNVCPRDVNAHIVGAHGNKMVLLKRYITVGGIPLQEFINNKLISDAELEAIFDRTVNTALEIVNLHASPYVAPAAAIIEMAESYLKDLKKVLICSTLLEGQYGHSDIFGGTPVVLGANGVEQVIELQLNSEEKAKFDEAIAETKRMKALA
Sequence of Calcium-dependent protein kinase 1 (Plasmodium falciparum (isolate 3D7)) (P62344 whole entry, looked up): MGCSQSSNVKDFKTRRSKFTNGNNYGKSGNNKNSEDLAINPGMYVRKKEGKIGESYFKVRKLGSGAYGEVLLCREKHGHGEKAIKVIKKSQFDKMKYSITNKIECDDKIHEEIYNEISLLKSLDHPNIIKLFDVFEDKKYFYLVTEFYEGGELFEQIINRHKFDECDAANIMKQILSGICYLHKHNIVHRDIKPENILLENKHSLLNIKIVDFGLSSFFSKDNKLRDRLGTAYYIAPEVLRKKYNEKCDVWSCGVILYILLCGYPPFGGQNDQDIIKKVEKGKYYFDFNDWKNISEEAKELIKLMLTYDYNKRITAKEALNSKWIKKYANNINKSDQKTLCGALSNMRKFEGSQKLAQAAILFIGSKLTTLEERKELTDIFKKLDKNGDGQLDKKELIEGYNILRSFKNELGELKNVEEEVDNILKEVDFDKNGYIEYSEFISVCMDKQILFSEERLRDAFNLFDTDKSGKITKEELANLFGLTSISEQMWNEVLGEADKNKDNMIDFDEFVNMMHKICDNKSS
Sequence of Plasmodium falciparum protein kinase 6 (PK6, PF3D7_1337100) (Q8IDW1 1-305): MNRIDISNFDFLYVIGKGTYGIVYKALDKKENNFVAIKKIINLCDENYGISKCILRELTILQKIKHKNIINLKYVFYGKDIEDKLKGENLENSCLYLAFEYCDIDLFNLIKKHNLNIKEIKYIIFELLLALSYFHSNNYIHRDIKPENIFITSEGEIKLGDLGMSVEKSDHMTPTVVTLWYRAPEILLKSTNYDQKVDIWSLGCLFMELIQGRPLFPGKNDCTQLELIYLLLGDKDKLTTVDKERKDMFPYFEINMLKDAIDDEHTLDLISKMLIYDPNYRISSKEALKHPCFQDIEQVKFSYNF

A word on the inhibition: it is the change of the read-out against control, counted positive when it falls. For `COc1cccc(CN2CCC(N3CCc4cc(NC(=O)c5cc(C)on5)ccc43)C2)c1OC` (stereo not drawn), the figures for the growth inhibition in assay [1] and in assay [4] were 92% (active) and 93% (active), respectively. The inhibition is 9% in assay [2] and 4% in assay [3]. In addition, the outcome in assay [5], in assay [6], in assay [7] and in assay [8] was inactive.

Consider `CN(C)c1cc(NC(=O)Nc2ccccc2)c2ccccc2n1`, for which the growth inhibition was 98% (active) in assay [1] and 101% (active) in assay [4]. Also, the inhibition was 11% in assay [2] and -5% in assay [3]. Also, the result in assay [5], in assay [6], in assay [7] and in assay [8] was inactive.

With `COc1ccc2c(NN=CC=Cc3ccccc3)ccnc2c1`, the growth inhibition in assay [1] and in assay [4] was 100% (active) throughout. Further, the inhibition is 9% in assay [2] and 4% in assay [3]. For the same compound, the result in assay [5], in assay [6], in assay [7] and in assay [8] was inactive.

As to `N#Cc1cccc(C(=O)Nc2ccc(-c3nc4ccccc4[nH]3)cc2)c1`, the growth inhibition was 38% in assay [1] and 91% (active) in assay [4]. Besides, the inhibition in assay [2] is 33%; in assay [3] it was -2%. In addition, the result in assay [5], in assay [6], in assay [7] and in assay [8] was inactive.

As to `Cc1ccc(NC(=O)c2cc(Br)cc(N3CCC(N(C)C)CC3)c2)cc1F`, the growth inhibition in assay [1] was 80% (active); in assay [4], 100% (active). In addition, the inhibition was 23% in assay [2] and -3% in assay [3]. Moreover, the outcome in assay [5], in assay [6], in assay [7] and in assay [8] was inactive.

In the case of `Cc1[nH]c(C)c(-c2ccc(Cl)cc2Cl)c(=O)c1Br`, the growth inhibition was 57% (active) in assay [1] and 87% (active) in assay [4]. Also, the results for the inhibition in assay [2] and in assay [3] were 3% and -4%, respectively. Moreover, the result in assay [5], in assay [6], in assay [7] and in assay [8] was inactive.

For `COc1ccc2nc(C)cc(NN=Cc3cc(OC)c(OC)cc3OC)c2c1`, the growth inhibition is 56% (active) in assay [1] and 100% (active) in assay [4]. The inhibition in assay [2] is 1%; in assay [3], 5%. Moreover, the outcome in assay [5], in assay [6], in assay [7] and in assay [8] was inactive.

In the case of `CN1CCN(c2ccnc3ccc(NC(=O)Nc4cccc5c(C#N)cccc45)cc23)CC1`, the growth inhibition in assay [1] was 40%; in assay [4], 91% (active). Besides, the inhibition was -6% in assay [2] and 8% in assay [3]. The result in assay [5], in assay [6], in assay [7] and in assay [8] was inactive.

Consider `CN1CCCC1CCCOC(=O)c1ccc(N)cc1` (stereo not drawn), for which the growth inhibition was 2% in assay [1] and 101% (active) in assay [4]. Moreover, the inhibition was 8% in assay [2] and -2% in assay [3]. For the same compound, the result in assay [5], in assay [6], in assay [7] and in assay [8] was inactive.

On to `O=C(Nc1ccc(OC2CCN(Cc3ccccc3)CC2)c(Cl)c1)c1ccco1`, for which the growth inhibition in assay [1] and in assay [4] was 96% (active) throughout. For the same compound, the inhibition in assay [2] was 8%; in assay [3], 6%. For the same compound, the result in assay [5], in assay [6], in assay [7] and in assay [8] was inactive.

`CC(C)(C)c1nn(-c2ccc(Cl)cc2)c2[nH]c(=O)c(CNCc3ccc4c(c3)OCO4)cc12`: the results for the growth inhibition in assay [1] and in assay [4] were 98% (active) and 100% (active), respectively. Further, the inhibition in assay [2] was 15%; in assay [3], 7%. For the same compound, the result in assay [5], in assay [6], in assay [7] and in assay [8] was inactive.

In the case of `COc1cccc(NC(=O)NC2CCN(c3ccnc(Nc4ccc(F)cc4)n3)C2)c1` (stereo not drawn), the values for the growth inhibition in assay [1] and in assay [4] were 71% (active) and 100% (active), respectively. Also, the inhibition was 9% in assay [2] and -2% in assay [3]. The outcome in assay [5], in assay [6], in assay [7] and in assay [8] was inactive.

For `CCOc1ccc(C(=O)N2CCOC(CCN3CCC(c4ccccc4)CC3)(c3ccc(Cl)c(Cl)c3)C2)cc1` (stereo not drawn), the growth inhibition in assay [1] is 71% (active); in assay [4] it was 88% (active). Besides, the inhibition is 14% in assay [2] and 8% in assay [3]. Besides, the result in assay [5], in assay [6], in assay [7] and in assay [8] was inactive.

Take `COc1ccc(C2CCN(CCCCNC(=O)c3ccc(NC(=O)c4ccc(Cl)cc4)cc3)CC2)c(OC)c1`: the growth inhibition in assay [1] is 95% (active); in assay [4], 101% (active). Also, the inhibition in assay [2] was 32%; in assay [3], 0%. Moreover, the result in assay [5], in assay [6], in assay [7] and in assay [8] was inactive.

On to `O=C(NC1CCC(N2CCC(Cc3ccc(F)cc3)CC2)CC1)c1cc2ccccc2[nH]1` (stereo not drawn), for which the growth inhibition in assay [1] was 39%; in assay [4], 98% (active). Further, the values for the inhibition in assay [2] and in assay [3] were 60% (active) and -2%, respectively. The result in assay [5], in assay [6], in assay [7] and in assay [8] was inactive.

In the case of `Cc1cc(N(C)C)nc(Nc2ccc(NC(=O)c3ccc(Br)o3)cc2)n1`, the growth inhibition was 57% (active) in assay [1] and 101% (active) in assay [4]. For the same compound, the inhibition in assay [2] was 1%; in assay [3], -2%. Also, the outcome in assay [5], in assay [6], in assay [7] and in assay [8] was inactive.

Turning to `CCCCCc1ccc(N2C(N)=NC(N)=NC2(C)C)cc1`, the growth inhibition is 1% in assay [1] and 95% (active) in assay [4]. Besides, the inhibition was 59% (active) in assay [2] and -6% in assay [3]. The result in assay [5], in assay [6], in assay [7] and in assay [8] was inactive.

As for `Cc1cc(N)c2cc(NC(=O)/C=C/c3ccc([N+](=O)[O-])cc3)ccc2n1`, the growth inhibition is 80% (active) in assay [1] and 100% (active) in assay [4]. Besides, the inhibition in assay [2] was 76% (active); in assay [3], -2%. Moreover, the outcome in assay [5], in assay [6], in assay [7] and in assay [8] was inactive.

As to `CCN(CC)CCN(Cc1ccc(-c2ccc(C(F)(F)F)cc2)cc1)C(=O)Cn1cc(Cc2cnn(C)c2)c(=O)n2nc(-c3ccccc3)cc12`, the values for the growth inhibition in assay [1] and in assay [4] were 74% (active) and 100% (active), respectively. In addition, the inhibition in assay [2] is 18%; in assay [3] it was -2%. The result in assay [5], in assay [6], in assay [7] and in assay [8] was inactive.

On to `CCc1ccc(C2CCN(CCCCNC(=O)c3ccc(-c4ccc(C(F)(F)F)cc4)cc3)CC2)c(OCCO)c1`, for which the growth inhibition in assay [1] is 69% (active); in assay [4], 101% (active). Further, the inhibition is 82% (active) in assay [2] and -6% in assay [3]. Further, the outcome in assay [5], in assay [6], in assay [7] and in assay [8] was inactive.

`COc1cccc2c(C)cc(NCc3ccc(Cl)cc3)nc12`: the growth inhibition in assay [1] was 5%; in assay [4], 97% (active). The values for the inhibition in assay [2] and in assay [3] were 7% and 5%, respectively. The result in assay [5], in assay [6], in assay [7] and in assay [8] was inactive.
